Reference: PubChem BioAssay (NCI)
The panel holds about 83,000 compounds, 20% with a hit somewhere; the sample as a whole holds those more often.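 In brief: 96-well plates, 48 h treatment, single concentration, percent growth endpoint.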 The source made the active and inactive calls. The calls were made as follows: active = growth percent below 10; inactive = the rest.

Assays:
Assay in all cases: NCI-60 one-dose screen, 48 h (100 = growth as untreated, 0 = no growth, -100 = all killed)
HCT-15 colon = details: 10 µM unless noted
HT29 colon = details: 10 µM unless noted
SNB-75 CNS = details: 10 µM unless noted
SNB-19 CNS = details: 10 µM unless noted
U251 CNS = details: 10 µM unless noted
PC-3 prostate = details: 10 µM unless noted
SK-MEL-5 melanoma = details: 10 µM unless noted
UACC-62 melanoma = details: 10 µM unless noted
LOX IMVI melanoma = details: 10 µM unless noted
SK-MEL-28 melanoma = details: 10 µM unless noted
SK-MEL-2 melanoma = details: 10 µM unless noted
EKVX NSCLC = details: 10 µM unless noted
SN12C renal = details: 10 µM unless noted
UO-31 renal = details: 10 µM unless noted
ACHN renal = details: 10 µM unless noted
CAKI-1 renal = details: 10 µM
A498 renal = details: 10 µM unless noted
CCRF-CEM leukemia = details: 10 µM unless noted
MOLT-4 leukemia = details: 10 µM unless noted
TK-10 renal = details: 10 µM unless noted

Measured: growth

O=C1COc2ccccc2C(=O)N1CCCCN1CCCCC1
inactive: HCT-15 colon 91.3% | HT29 colon 73.6% | SNB-75 CNS 99.5% | SNB-19 CNS 99.4% | U251 CNS 88.9% | PC-3 prostate 57.7% | SK-MEL-5 melanoma 99.1% | UACC-62 melanoma 91.6% | LOX IMVI melanoma 90.7% | SK-MEL-28 melanoma 95.6% | SK-MEL-2 melanoma 95.4% | EKVX NSCLC 98.5% | SN12C renal 99.2% | UO-31 renal 91.7% | ACHN renal 99.2% | CAKI-1 renal 103% | A498 renal 114% | CCRF-CEM leukemia 69.4% | MOLT-4 leukemia 83.2%

O=c1[nH]ccc2nc(N3CCC(O)CC3)nc(Nc3cccc(C(F)(F)F)c3)c12
inactive: HCT-15 colon 49.9% | HT29 colon 71.6% | SNB-75 CNS 87.1% | SNB-19 CNS 98.9% | U251 CNS 55.2% | PC-3 prostate 30.6% | UACC-62 melanoma 32% | LOX IMVI melanoma 56.2% | SK-MEL-28 melanoma 76.1% | SK-MEL-2 melanoma 25.2% | EKVX NSCLC 83% | SN12C renal 61.4% | TK-10 renal 67.6% | ACHN renal 67.6% | CAKI-1 renal 38.6% | A498 renal 93.6% | CCRF-CEM leukemia 13%
active: SK-MEL-5 melanoma -55.9% | MOLT-4 leukemia 1.19%

O=c1c2ccccc2sc2c(NCCCNCCO)nc3ccccc3c12
active: HT29 colon -47.3% | SK-MEL-5 melanoma -64.7% | UACC-62 melanoma -17.8% | LOX IMVI melanoma -87.4% | SK-MEL-28 melanoma -18.1% | SK-MEL-2 melanoma -35.6% | ACHN renal -7.87% | CCRF-CEM leukemia -6.25% | MOLT-4 leukemia -20.4%
inactive: HCT-15 colon 13.7% | SNB-75 CNS 35.3% | SNB-19 CNS 63.7% | U251 CNS 21.3% | PC-3 prostate 22.1% | EKVX NSCLC 55.6% | SN12C renal 44.8% | UO-31 renal 28.9% | A498 renal 16.4%

CCCC(=O)Oc1ccc(/C(=C(\C)c2ccc(OC)cc2)c2ccc(OCCN3CCCCC3)cc2)cc1
active: HT29 colon 1.78%
inactive: HCT-15 colon 64.1% | SNB-75 CNS 73% | SNB-19 CNS 91% | U251 CNS 63.8% | PC-3 prostate 64.7% | SK-MEL-5 melanoma 68.8% | UACC-62 melanoma 63.6% | LOX IMVI melanoma 68.5% | SK-MEL-28 melanoma 63.9% | SK-MEL-2 melanoma 80.9% | EKVX NSCLC 89.1% | SN12C renal 84.8% | UO-31 renal 65.2% | ACHN renal 91.8% | A498 renal 80.7% | CCRF-CEM leukemia 83.3% | MOLT-4 leukemia 72.5%

CC(C)(C)OC(=O)NCc1cccc(N=C=S)c1
inactive: HCT-15 colon 38.9% | HT29 colon 37.6% | SNB-75 CNS 40.7% | SNB-19 CNS 77.1% | U251 CNS 58.3% | PC-3 prostate 51.2% | SK-MEL-5 melanoma 49.2% | UACC-62 melanoma 14.2% | LOX IMVI melanoma 24.4% | SK-MEL-28 melanoma 23.1% | SK-MEL-2 melanoma 41.9% | EKVX NSCLC 71.6% | SN12C renal 69.6% | UO-31 renal 49.2% | ACHN renal 61.5%
active: A498 renal -11.6% | CCRF-CEM leukemia 3.13% | MOLT-4 leukemia -24.6%

Cc1[nH]c2ccc(F)cc2c1CCNC(=O)C1CCN(C(=O)c2ccc(-c3ccccc3)cc2)CC1
inactive: HCT-15 colon 35.2% | SNB-75 CNS 49.1% | SNB-19 CNS 65.3% | U251 CNS 48.7% | PC-3 prostate 23.2% | SK-MEL-5 melanoma 27.4% | UACC-62 melanoma 55% | LOX IMVI melanoma 48.8% | SK-MEL-28 melanoma 67.7% | SK-MEL-2 melanoma 71.6% | EKVX NSCLC 44.2% | SN12C renal 64.1% | UO-31 renal 36.5% | ACHN renal 52.6% | A498 renal 47.9% | CCRF-CEM leukemia 54.1%
active: HT29 colon 5.89%

CCc1ccc(C2=C/C(=C/c3ccc(Cl)cc3)C(=O)N2CCc2ccc(S(N)(=O)=O)cc2)cc1
inactive: HCT-15 colon 17.7% | SNB-75 CNS 52.5% | SNB-19 CNS 54.6% | U251 CNS 25.1% | PC-3 prostate 11.5% | SK-MEL-5 melanoma 41.4% | UACC-62 melanoma 31.2% | LOX IMVI melanoma 24.3% | SK-MEL-28 melanoma 38.2% | EKVX NSCLC 29.7% | SN12C renal 29% | UO-31 renal 16.5% | ACHN renal 14.9% | A498 renal 33.1% | CCRF-CEM leukemia 15%
active: HT29 colon 6.46% | SK-MEL-2 melanoma -12.5% | MOLT-4 leukemia -1.62%

Cc1ccc(-c2cn3cc([N+](=O)[O-])ccc3n2)cc1
inactive: HCT-15 colon 80.2% | HT29 colon 91.6% | SNB-75 CNS 77.5% | SNB-19 CNS 92.1% | U251 CNS 85.6% | PC-3 prostate 77.1% | SK-MEL-5 melanoma 58.9% | UACC-62 melanoma 82.6% | LOX IMVI melanoma 58.3% | SK-MEL-28 melanoma 94.3% | SK-MEL-2 melanoma 71.5% | EKVX NSCLC 67.4% | SN12C renal 75.3% | UO-31 renal 57.2% | ACHN renal 73.4% | A498 renal 57.6% | CCRF-CEM leukemia 52.6% | MOLT-4 leukemia 57.6%
